# According to PMC7862700, “An all-to-all approach to the identification of sequence-specific readers for epigenetic DNA modifications on cytosine”:
# Tests used:
# Assay in all cases: DAPPL (digital affinity profiling via proximity ligation, sequencing); 10 mM Tris-HCl pH 7.5, 50 mM NaCl, 1 mM DTT, 4% glycerol, room temperature, 30 min; GST-TFs on glutathione beads, 16-mer random dsDNA library, 0.1% formaldehyde crosslink after washing; high values mean tight binding
# Conditions in all cases: protein: recombinant; tags: N-terminal GST; dsDNA, one strand shown
# FEV = biological target: T1, FEV (Homo sapiens, UniProt Q99581 1-238)
# T1 sequence: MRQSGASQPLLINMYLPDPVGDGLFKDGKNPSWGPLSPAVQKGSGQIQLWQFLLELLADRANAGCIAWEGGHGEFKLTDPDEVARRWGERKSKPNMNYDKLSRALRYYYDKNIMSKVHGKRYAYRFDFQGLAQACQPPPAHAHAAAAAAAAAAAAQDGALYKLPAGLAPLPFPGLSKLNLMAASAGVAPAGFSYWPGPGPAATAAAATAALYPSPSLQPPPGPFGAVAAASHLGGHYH
# Method in brief: (§1)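 Binding signal is each hexamer's read frequency for a factor divided by its frequency in the tag-only sample. The factors were GST-fused human transcription factors from yeast, captured on glutathione beads, DNA-barcoded and pooled with that sample. Pools were incubated with 200 nmole of a random double-stranded 16-mer DNA library in Tris/NaCl/DTT/glycerol buffer at room temperature for 30 min, then washed, crosslinked with 0.1% formaldehyde, proximity-ligated with BsaI/T4 ligase (1 h, 37 °C), PCR-amplified and sequenced on an Illumina NextSeq500.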
# ETV5 = ETV5 (Homo sapiens, UniProt P41161 1-510)
# Method in brief: as §1
# SPIC = biological target: T2, SPIC (Homo sapiens, UniProt Q8N5J4 1-248)
# T2 sequence: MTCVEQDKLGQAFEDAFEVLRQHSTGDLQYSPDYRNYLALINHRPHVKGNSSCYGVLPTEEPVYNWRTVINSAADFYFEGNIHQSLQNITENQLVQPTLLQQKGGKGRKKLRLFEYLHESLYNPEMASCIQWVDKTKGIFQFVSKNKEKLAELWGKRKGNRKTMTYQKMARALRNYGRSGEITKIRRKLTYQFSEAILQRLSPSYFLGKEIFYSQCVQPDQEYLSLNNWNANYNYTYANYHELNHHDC
# Method in brief: as §1
# ELF4 = ELF4 (Homo sapiens, UniProt Q99607 1-663)
# Method in brief: as §1
# ELK4 = biological target: T3, ELK4 (Homo sapiens, UniProt P28324-2 1-405)
# T3 sequence: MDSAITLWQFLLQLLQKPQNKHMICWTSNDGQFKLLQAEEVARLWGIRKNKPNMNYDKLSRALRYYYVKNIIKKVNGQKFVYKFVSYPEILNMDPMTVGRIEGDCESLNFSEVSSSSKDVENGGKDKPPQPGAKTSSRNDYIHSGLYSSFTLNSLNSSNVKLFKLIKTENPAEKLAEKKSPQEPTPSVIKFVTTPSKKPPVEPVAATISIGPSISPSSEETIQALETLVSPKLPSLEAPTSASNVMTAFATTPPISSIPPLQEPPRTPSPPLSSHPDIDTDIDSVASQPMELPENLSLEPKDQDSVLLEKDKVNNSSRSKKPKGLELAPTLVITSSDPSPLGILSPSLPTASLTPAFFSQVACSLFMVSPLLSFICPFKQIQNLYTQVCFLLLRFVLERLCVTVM
# Method in brief: as §1
# ETV2 = biological target: T4, ETV2 (Homo sapiens, UniProt O00321 1-342)
# T4 sequence: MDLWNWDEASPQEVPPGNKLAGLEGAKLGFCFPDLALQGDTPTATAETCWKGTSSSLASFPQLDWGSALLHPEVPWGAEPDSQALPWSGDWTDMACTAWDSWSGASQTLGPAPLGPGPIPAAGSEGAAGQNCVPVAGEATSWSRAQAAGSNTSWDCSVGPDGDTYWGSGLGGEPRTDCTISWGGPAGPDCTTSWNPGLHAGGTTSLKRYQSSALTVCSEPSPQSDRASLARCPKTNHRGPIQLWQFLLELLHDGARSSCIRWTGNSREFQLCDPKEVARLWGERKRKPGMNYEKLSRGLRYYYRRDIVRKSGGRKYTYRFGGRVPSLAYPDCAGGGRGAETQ
# Method in brief: as §1
# ELF3 = biological target: T5, ELF3 (Homo sapiens, UniProt P78545 1-371)
# T5 sequence: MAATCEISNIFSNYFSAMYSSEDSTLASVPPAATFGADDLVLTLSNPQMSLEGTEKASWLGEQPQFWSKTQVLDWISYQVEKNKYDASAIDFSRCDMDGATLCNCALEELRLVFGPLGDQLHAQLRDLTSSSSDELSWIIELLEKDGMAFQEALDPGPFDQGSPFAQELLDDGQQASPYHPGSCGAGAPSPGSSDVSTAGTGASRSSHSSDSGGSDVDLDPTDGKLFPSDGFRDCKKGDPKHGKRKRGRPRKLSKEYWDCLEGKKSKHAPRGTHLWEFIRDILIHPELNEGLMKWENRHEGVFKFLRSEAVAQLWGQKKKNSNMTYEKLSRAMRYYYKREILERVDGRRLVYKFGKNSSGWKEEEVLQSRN
# Method in brief: as §1
# CRX = CRX (Homo sapiens, UniProt O43186 1-299)
# Method in brief: as §1
# ETV1 = ETV1 (Homo sapiens, UniProt P50549 1-477)
# Method in brief: as §1
# ERF = biological target: T6, ERF (Homo sapiens, UniProt P50548 1-548)
# T6 sequence: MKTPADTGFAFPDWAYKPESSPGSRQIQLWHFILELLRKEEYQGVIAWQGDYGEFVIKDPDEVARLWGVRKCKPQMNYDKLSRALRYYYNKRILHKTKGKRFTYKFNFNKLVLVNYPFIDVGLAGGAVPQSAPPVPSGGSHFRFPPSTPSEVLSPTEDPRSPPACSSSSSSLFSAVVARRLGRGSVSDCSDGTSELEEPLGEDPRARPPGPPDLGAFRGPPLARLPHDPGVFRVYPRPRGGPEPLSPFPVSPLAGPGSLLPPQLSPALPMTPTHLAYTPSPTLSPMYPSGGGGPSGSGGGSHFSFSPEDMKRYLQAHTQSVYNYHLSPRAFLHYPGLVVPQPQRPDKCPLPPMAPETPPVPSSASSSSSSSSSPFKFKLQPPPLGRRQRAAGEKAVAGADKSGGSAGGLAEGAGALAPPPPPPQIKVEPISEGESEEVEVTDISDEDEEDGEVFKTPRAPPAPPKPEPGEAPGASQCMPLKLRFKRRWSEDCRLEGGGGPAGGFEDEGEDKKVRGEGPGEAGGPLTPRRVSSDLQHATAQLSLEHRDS
# Method in brief: as §1
# ETV3L = biological target: T7, ETV3L (Homo sapiens, UniProt Q6ZN32 1-361)
# T7 sequence: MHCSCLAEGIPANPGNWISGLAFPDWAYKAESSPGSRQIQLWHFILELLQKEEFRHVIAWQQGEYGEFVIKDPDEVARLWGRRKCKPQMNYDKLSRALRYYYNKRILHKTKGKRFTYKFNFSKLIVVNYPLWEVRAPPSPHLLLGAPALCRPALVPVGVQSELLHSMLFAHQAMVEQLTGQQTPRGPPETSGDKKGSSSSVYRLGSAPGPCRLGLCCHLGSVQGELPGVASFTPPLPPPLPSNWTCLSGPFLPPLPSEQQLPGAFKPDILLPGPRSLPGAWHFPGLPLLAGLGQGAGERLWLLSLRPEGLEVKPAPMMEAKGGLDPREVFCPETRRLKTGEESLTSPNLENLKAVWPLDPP
# Method in brief: as §1
# ETS2 = biological target: T8, ETS2 (Homo sapiens, UniProt P15036 1-469)
# T8 sequence: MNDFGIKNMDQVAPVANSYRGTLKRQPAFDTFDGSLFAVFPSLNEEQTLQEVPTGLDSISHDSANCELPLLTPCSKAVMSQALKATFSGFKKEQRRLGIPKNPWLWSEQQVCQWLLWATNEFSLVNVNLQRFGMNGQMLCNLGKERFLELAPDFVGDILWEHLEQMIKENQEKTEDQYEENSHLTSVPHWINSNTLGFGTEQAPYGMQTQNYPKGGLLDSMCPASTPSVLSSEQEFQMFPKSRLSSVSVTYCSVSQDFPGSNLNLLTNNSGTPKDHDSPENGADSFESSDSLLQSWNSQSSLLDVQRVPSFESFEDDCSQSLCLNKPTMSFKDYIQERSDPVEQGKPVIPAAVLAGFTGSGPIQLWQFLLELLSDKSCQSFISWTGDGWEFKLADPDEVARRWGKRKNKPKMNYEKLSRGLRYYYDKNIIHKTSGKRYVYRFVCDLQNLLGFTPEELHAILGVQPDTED
# Method in brief: as §1
# SPDEF = biological target: T9, SPDEF (Homo sapiens, UniProt O95238 1-335)
# T9 sequence: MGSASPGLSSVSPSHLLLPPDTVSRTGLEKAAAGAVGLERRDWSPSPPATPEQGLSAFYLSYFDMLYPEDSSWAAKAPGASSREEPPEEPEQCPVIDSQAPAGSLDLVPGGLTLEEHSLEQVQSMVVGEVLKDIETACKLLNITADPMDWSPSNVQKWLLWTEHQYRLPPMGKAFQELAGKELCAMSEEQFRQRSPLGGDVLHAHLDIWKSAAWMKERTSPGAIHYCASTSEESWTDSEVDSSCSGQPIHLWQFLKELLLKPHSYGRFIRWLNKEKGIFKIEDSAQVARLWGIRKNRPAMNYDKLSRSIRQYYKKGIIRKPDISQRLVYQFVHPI
# Method in brief: as §1
# ETV7 = biological target: T10, ETV7 (Homo sapiens, UniProt Q9Y603 1-341)
# T10 sequence: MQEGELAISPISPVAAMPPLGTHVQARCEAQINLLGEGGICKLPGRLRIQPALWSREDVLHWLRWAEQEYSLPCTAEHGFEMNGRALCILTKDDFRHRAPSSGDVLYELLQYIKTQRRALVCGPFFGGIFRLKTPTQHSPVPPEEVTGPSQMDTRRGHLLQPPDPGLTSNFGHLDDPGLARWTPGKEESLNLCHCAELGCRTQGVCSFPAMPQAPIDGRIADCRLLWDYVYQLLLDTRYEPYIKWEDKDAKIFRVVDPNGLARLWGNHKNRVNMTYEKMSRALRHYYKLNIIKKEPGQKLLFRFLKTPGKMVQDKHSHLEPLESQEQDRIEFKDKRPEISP
# Method in brief: as §1
# ELF5 = biological target: T11, ELF5 (Homo sapiens, UniProt Q9UKW6-2 1-255)
# T11 sequence: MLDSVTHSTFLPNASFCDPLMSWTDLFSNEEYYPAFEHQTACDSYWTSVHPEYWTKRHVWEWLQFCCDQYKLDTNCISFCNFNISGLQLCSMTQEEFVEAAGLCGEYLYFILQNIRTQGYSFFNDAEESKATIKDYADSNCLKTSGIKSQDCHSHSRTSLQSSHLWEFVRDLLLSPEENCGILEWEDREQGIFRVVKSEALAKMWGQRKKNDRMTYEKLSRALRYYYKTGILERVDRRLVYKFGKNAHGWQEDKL
# Method in brief: as §1
# ETV3 = biological target: T12, ETV3 (Homo sapiens, UniProt P41162-2 1-143)
# T12 sequence: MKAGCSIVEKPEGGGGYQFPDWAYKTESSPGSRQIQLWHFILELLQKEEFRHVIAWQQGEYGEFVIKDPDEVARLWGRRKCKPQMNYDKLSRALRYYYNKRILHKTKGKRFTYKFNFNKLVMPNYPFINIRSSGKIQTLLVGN
# Method in brief: as §1
# ETV6 = ETV6 (Homo sapiens, UniProt P41212 1-452)
# Method in brief: as §1
# Sequence of CRX (O43186 whole entry): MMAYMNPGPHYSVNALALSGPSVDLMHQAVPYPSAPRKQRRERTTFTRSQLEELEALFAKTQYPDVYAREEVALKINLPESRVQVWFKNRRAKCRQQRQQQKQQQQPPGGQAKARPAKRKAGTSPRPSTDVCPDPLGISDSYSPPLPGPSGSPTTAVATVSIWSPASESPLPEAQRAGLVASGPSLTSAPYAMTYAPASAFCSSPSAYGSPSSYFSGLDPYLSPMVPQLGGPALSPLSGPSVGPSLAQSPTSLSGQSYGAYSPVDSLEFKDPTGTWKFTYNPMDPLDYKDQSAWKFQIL
# Sequence of ELF4 (Q99607 whole entry): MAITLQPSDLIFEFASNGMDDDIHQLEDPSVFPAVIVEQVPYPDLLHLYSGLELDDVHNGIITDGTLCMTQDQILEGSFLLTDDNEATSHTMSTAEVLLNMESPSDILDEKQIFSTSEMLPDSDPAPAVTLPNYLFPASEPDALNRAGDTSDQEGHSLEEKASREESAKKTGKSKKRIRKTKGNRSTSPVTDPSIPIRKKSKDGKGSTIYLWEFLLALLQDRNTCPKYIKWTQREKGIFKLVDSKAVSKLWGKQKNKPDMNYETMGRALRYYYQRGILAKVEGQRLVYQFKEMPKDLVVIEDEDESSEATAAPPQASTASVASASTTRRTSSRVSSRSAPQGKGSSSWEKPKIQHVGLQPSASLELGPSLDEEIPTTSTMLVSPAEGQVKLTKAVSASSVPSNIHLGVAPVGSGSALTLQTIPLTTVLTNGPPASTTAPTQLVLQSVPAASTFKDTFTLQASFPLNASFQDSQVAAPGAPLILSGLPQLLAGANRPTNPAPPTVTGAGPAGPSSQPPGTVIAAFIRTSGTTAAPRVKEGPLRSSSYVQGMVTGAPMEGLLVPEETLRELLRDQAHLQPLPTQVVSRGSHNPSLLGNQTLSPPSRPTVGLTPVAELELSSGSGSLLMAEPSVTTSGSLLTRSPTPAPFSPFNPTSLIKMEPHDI
# Sequence of ETV1 (P50549 whole entry): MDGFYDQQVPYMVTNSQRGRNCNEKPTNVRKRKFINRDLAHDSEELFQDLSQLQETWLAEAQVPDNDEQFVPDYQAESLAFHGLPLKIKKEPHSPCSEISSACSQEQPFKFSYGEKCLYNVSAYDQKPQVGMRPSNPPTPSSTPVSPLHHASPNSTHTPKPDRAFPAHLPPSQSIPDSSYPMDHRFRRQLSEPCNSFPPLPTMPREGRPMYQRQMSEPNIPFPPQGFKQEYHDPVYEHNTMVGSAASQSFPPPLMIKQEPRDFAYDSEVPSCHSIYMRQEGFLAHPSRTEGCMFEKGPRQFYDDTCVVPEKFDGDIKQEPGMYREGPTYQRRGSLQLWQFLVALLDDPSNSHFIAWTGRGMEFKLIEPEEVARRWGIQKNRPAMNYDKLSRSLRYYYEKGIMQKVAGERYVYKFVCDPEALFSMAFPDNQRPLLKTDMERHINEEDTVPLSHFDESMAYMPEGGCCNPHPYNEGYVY
# Sequence of ETV5 (P41161 whole entry): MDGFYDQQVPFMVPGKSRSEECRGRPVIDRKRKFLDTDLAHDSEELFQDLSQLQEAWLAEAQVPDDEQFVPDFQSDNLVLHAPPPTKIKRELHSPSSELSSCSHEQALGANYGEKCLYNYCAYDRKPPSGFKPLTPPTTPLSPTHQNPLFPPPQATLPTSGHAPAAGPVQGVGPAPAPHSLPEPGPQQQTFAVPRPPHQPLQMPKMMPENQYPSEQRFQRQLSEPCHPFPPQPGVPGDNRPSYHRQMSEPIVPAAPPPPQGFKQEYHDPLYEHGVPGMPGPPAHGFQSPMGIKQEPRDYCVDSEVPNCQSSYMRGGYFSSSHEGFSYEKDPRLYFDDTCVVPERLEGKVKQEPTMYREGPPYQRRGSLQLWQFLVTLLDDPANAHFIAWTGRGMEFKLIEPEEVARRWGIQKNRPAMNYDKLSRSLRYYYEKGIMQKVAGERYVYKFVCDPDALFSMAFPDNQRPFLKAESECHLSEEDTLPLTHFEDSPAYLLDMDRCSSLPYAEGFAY
# Sequence of ETV6 (P41212 whole entry): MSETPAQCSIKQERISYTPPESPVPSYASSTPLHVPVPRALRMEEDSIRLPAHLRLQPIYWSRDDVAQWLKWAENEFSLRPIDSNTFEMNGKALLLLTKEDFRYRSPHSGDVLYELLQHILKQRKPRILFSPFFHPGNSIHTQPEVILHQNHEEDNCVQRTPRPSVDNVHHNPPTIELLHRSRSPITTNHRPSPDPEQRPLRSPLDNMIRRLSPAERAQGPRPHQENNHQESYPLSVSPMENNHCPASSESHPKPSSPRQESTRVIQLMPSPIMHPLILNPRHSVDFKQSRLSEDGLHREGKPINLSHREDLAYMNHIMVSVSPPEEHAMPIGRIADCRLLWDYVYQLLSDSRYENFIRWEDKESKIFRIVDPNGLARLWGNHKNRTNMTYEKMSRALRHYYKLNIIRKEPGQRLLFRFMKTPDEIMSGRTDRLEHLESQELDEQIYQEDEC
Sequence,binding signal (FEV),binding signal (ETV5),binding signal (SPIC),binding signal (ELF4),binding signal (ELK4),binding signal (ETV2),binding signal (ELF3),binding signal (CRX),binding signal (ETV1),binding signal (ERF),binding signal (ETV3L),binding signal (ETS2),binding signal (SPDEF),binding signal (ETV7),binding signal (ELF5),binding signal (ETV3),binding signal (ETV6)
TCCGTT,"1.71 fold enrichment (6-mer frequency, TF over GST control)","1.49 fold enrichment (6-mer frequency, TF over GST control)","1.62 fold enrichment (6-mer frequency, TF over GST control)","1.25 fold enrichment (6-mer frequency, TF over GST control)","1.48 fold enrichment (6-mer frequency, TF over GST control)","1.44 fold enrichment (6-mer frequency, TF over GST control)","1.35 fold enrichment (6-mer frequency, TF over GST control)","1.13 fold enrichment (6-mer frequency, TF over GST control)","1.36 fold enrichment (6-mer frequency, TF over GST control)","1.53 fold enrichment (6-mer frequency, TF over GST control)","1.46 fold enrichment (6-mer frequency, TF over GST control)","1.54 fold enrichment (6-mer frequency, TF over GST control)","1.74 fold enrichment (6-mer frequency, TF over GST control)","1.41 fold enrichment (6-mer frequency, TF over GST control)","1.66 fold enrichment (6-mer frequency, TF over GST control)","1.58 fold enrichment (6-mer frequency, TF over GST control)","1.49 fold enrichment (6-mer frequency, TF over GST control)"
GCCTCC,"1.32 fold enrichment (6-mer frequency, TF over GST control)","1.31 fold enrichment (6-mer frequency, TF over GST control)","1.38 fold enrichment (6-mer frequency, TF over GST control)","1.34 fold enrichment (6-mer frequency, TF over GST control)","1.22 fold enrichment (6-mer frequency, TF over GST control)","1.29 fold enrichment (6-mer frequency, TF over GST control)","1.24 fold enrichment (6-mer frequency, TF over GST control)","1.03 fold enrichment (6-mer frequency, TF over GST control)","1.25 fold enrichment (6-mer frequency, TF over GST control)","1.39 fold enrichment (6-mer frequency, TF over GST control)","1.27 fold enrichment (6-mer frequency, TF over GST control)","1.27 fold enrichment (6-mer frequency, TF over GST control)","1.3 fold enrichment (6-mer frequency, TF over GST control)","1.29 fold enrichment (6-mer frequency, TF over GST control)","1.29 fold enrichment (6-mer frequency, TF over GST control)","1.24 fold enrichment (6-mer frequency, TF over GST control)","1.16 fold enrichment (6-mer frequency, TF over GST control)"
